Assay results reported in PubChem BioAssay (NCATS).
Several values for one entry are separate records, joined by “and”; a condition that tells them apart may be missing. Equal values may be shown once. Unmarked numbers belong to inactive results. Records with an inconclusive call do not appear. Entries that show only a call come without a potency. Activity calls are given as the source filed them. Unless noted, the call rests on the fitted dose curve; in most records, active means well fitted curve in the direction sought with a large enough effect; inconclusive means small, poorly fitted or top-dose-only effect, or another doubt; inactive means no such curve, though single readings can be large; an effect the other way counts as inactive or inconclusive.

Tests used:
[1] = qHTS of pediatric cancer cell lines to identify multiple opportunities for drug repurposing: Primary screen for TC32 cells (AID 1347089); further: nearly all actives have a fitted effect of over 60% in size
In short: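 Luminescent CellTiter-Glo read-out of metabolically active TC32 cells after 48 h compound exposure. Primary: MIPE 11-point, 0.78 nM–46 µM; NPC 8-point, 0.59 nM–46 µM. Confirmatory: 11-point dilutions.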

[2] = qHTS of pediatric cancer cell lines to identify multiple opportunities for drug repurposing: Primary screen for RD cells (AID 1347104); conditions: RD rhabdomyosarcoma viability, CellTiter-Glo luminescence, 48 h; further: potency means the concentration at half of the fitted maximal effect; nearly all actives have a fitted effect of over 55% in size
In short: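 Primary screen of approved and investigational compounds on cells in growth media at 37 degrees C, 5% CO2. MIPE set at 11-point and NPC set at 8-point dilutions; viability scored by ATP-based luminescence at 48 hours.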

[3] = target: Cytochrome P450 3A4 (Homo sapiens) (UniProt P08684); test: qHTS Assay for Activators of Cytochrome P450 3A4 (AID 885); further: nearly all actives have a fitted effect of over 65% in size
Cytochrome P450 3A4 (Homo sapiens), sequence (P08684 whole entry, looked up): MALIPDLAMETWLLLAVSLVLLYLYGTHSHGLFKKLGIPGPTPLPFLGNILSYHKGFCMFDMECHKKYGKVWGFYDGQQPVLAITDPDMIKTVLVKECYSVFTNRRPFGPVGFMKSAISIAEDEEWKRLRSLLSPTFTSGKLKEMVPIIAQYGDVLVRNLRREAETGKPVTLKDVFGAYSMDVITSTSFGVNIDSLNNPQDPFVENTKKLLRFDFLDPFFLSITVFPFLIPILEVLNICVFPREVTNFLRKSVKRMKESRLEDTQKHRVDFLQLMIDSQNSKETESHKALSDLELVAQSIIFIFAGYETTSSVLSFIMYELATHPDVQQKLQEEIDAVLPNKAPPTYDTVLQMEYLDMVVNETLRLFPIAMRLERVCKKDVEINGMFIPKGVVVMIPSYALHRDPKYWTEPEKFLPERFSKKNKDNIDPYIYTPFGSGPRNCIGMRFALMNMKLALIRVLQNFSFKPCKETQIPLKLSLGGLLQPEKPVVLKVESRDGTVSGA
In short: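 Steps: enzyme/substrate mix dispensed; compound added, 10 min RT; NADPH regeneration solution added, 60 min RT; luciferin detection buffer stops reaction; 20 min later luminescence measured.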

[4] = Counterscreen qHTS for small molecule stabilizers of the endoplasmic reticulum resident proteome: GLuc-NoTag assay (AID 1508627);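 further: SH-SY5Y cells given compound then 100 nM thapsigargin to empty ER calcium; series mostly up to about 76 µM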
In short: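 SH-SY5Y cells stably expressing constitutively secreted GLuc (no SERCaMP tag) were pre-incubated 5 h, treated with compound for 19 h, then 100 nM thapsigargin for 4 h at 37C; medium GLuc read by coelenterazine luminescence.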

[5] = Confirmatory qHTS for small molecule stabilizers of the endoplasmic reticulum resident proteome: Secreted ER Calcium Modulated Protein (SERCaMP) assay (AID 1508628); further: potency means the concentration at half of the fitted maximal effect; nearly all actives have a fitted effect of over 40% in size
In short: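 SH-SY5Y cells stably expressing GLuc-SERCaMP, treated 16 h with compound (primary 1.53, 7.67, 38.3 uM; confirmation 11 concentrations, up to 76.6 uM), then 100 nM thapsigargin for 4 h. Secreted Gaussia luciferase in medium read by coelenterazine luminescence.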

[6] = NCATS anti-infectives library activity on the primary C. elegans qHTS viability assay (AID 1745855; calls by dose curve)
In short: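 Viability read-out is GFP fluorescence of PE254-GFP-FLuc C. elegans, measured by laser cytometry (488 nm) at day 0, 3 and 7. Ten L1 worms per well were incubated 7 days at 21 °C with compounds and bacterial capsules in S medium.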

[7] = target: Cytochrome P450 3A4 (Homo sapiens) (UniProt P08684); test: qHTS Assay for Inhibitors and Substrates of Cytochrome P450 3A4 (AID 884); further: series mostly up to about 57 µM; nearly all actives have a fitted effect of over 50% in size
In short: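 20 nM human CYP3A4 with 25 uM Luciferin-PPXE (at KM) in 200 mM KPO4, preincubated 10 min with compound; NADPH regeneration started a 60 min RT reaction. Luciferin detected by luminescence, normalized to 57 uM ketoconazole as full inhibition.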

[8] = Confirmation and Secondary Assay for Modulators of Hemoglobin Beta Chain Splicing at IVS2 654 locus (AID 910);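 further: per-well total GFP intensity by laser scanning cytometry after 2-day treatment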
In short: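 HeLa cells stably carrying EGFP interrupted by mutant beta-globin IVS2-654 intron (CMV-driven) were treated with compound for 2 days at 37C; corrected splicing was scored as total peak GFP intensity per well (488 nm excitation, 500-520 nm emission).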

[9] = Confirmation and Secondary Assay for Modulators of Hemoglobin Beta Chain Splicing at IVS2 705 locus (AID 930);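 further: HeLa cells stably expressing the EGFP-705 splicing reporter; GFP fluorescence per well restored by corrected splicing of the IVS2-705 intron in EGFP; series mostly up to about 46 µM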
In short: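 Secondary splice-site specificity test uses HeLa expressing CMV-driven EGFP interrupted by IVS2-705; cells were treated 2 days at 37C with 500 nM antisense PNA as positive control.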

[10] = target: ATP-dependent 6-phosphofructokinase (Trypanosoma brucei brucei) (UniProt O15648); test: qHTS Assay to Find Inhibitors of T. brucei phosphofructokinase: hit validation (AID 492961);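 further: luminescence reports ADP formed as PFK phosphorylates fructose-6-phosphate with ATP; series mostly up to about 51 µM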
ATP-dependent 6-phosphofructokinase (Trypanosoma brucei brucei), sequence (O15648 whole entry, looked up): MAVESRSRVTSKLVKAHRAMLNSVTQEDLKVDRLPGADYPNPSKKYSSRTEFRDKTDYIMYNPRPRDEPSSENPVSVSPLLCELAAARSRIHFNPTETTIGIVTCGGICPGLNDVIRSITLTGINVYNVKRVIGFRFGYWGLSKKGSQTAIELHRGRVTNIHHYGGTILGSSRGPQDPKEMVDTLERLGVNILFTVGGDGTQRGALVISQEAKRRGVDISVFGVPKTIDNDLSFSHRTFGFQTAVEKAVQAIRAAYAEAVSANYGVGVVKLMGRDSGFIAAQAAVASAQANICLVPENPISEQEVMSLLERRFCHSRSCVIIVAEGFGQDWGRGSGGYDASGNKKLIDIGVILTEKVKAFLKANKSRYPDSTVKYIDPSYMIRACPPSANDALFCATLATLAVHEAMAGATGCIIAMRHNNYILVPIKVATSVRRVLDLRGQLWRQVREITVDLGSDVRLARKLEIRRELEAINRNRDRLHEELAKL
In short: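 Reaction: 0.1 M triethanolamine pH 8.0, 5 mM MgCl2, F6P 0.5 mM, ATP 0.1 mM, PFK 1.25 nM, 45 min RT. Read-out: ADP-Glo luminescence. Analysis: concentration-response fits, classed by r2 and efficacy.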

[11] = target: Ubiquitin carboxyl-terminal hydrolase 1 (Homo sapiens) (UniProt O94782); test: Inhibitors of USP1/UAF1: Pilot qHTS (AID 504865);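 further: rhodamine fluorescence freed from ubiquitin-rhodamine substrate followed over time; top concentration of the series differs between compounds; nearly all actives have a fitted effect of over 35% in size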
Ubiquitin carboxyl-terminal hydrolase 1 (Homo sapiens), sequence (O94782 whole entry, looked up): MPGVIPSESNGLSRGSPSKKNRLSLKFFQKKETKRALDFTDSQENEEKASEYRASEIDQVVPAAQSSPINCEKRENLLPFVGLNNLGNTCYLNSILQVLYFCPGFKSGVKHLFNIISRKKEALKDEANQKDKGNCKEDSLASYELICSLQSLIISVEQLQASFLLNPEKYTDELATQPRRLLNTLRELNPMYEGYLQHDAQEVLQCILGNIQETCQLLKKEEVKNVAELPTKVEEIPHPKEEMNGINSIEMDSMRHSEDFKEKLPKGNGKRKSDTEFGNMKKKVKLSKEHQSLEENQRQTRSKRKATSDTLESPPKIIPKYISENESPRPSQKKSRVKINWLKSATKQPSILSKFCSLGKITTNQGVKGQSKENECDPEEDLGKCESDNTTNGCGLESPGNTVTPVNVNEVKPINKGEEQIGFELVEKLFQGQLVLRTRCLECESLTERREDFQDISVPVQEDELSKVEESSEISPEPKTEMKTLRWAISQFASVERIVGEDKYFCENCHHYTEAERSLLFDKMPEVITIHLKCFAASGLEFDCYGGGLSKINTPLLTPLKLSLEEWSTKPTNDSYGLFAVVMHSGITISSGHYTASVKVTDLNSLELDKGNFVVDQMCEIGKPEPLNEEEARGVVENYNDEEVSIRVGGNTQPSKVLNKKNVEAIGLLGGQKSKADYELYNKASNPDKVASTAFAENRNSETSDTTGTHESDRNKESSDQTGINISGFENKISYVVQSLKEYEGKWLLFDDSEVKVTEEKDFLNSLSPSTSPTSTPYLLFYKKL
In short: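 USP1/UAF1 complex (1nM) preincubated with compound 15 min at room temperature, then Ub-Rho substrate (150nM final) added. Fluorescence read kinetically at 480/540 nm, 6 reads every 60 seconds. Buffer: 50mM HEPES pH 7.8, 0.5mM EDTA, 0.1 mg/ml BSA, 1mM TCEP, 0.01% Tween-20.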

[12] = target: Luciferin 4-monooxygenase (Photinus pyralis) (UniProt P08659); test: Biochemical firefly luciferase enzyme assay for NPC (AID 624030);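 further: purified P. pyralis luciferase at 10 nM with luciferin and ATP substrate; series mostly up to about 59 µM; nearly all actives have a fitted effect of over 70% in size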
Luciferin 4-monooxygenase (Photinus pyralis), sequence (P08659 whole entry, looked up): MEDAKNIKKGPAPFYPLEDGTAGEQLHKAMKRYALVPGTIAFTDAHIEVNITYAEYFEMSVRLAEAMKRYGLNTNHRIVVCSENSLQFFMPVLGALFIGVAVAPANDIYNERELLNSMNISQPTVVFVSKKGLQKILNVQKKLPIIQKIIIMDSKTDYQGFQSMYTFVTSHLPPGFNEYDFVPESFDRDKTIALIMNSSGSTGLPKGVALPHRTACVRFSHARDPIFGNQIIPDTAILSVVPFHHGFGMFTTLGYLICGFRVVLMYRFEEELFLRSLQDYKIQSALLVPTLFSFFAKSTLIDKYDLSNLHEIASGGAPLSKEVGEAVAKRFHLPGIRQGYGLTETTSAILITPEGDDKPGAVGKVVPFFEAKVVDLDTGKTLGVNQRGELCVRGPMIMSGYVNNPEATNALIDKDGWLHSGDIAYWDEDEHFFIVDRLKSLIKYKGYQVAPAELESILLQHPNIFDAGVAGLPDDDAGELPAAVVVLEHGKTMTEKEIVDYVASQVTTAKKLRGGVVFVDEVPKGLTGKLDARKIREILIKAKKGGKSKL
In short: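 Counter-screen for direct inhibition of the luciferase enzyme by approved-drug library compounds, run at 10 nM enzyme in 50 mM Tris acetate (final). Luminescence was read within 5 min of enzyme-buffer addition and normalized to PTC124 versus DMSO (0%).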

[13] = Cell Viability - BJ (AID 421; calls by dose curve;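 further: potency means the concentration at half of the fitted maximal effect; cells exposed to compound for 40 hours at 37 °C before readout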); conditions: BJ fibroblast viability, qHTS
In short: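 Cytotoxicity in human BJ foreskin fibroblasts is scored as loss of cellular ATP after a 40-hour exposure, measured by luciferase luminescence. Controls are DMSO and 100 uM tamoxifen.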

[14] = Cell Viability - Jurkat (AID 426;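 active means dose-dependent loss of cell ATP signal giving a full or clear fitted curve, ranked by lower potency value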;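 further: potency means the concentration at half of the fitted maximal effect; cells exposed to compound for 40 hours at 37 °C before ATP read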); conditions: qHTS
In short: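 Jurkat (Clone E6-1) cells, 5000/well in complete medium, exposed to compounds for 40 hr at 37C; intracellular ATP measured by CellTiter-Glo luminescence after 20 min at room temperature. AC50 from Hill fits.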

[15] = Cell Viability - Hek293 (AID 427;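 active means compounds whose dose-response curve shows a full or clear partial loss of cell viability, called from curve shape rather than a numeric limit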;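 further: potency means the concentration at half of the fitted maximal effect; cells exposed to compound for 40 hours at 37 °C before reading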); conditions: qHTS
In short: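 qHTS, human embryonic kidney (adenovirus-transformed) cells; 40 hr cpd, 37 °C; CellTiter-Glo ATP luminescence. Norm: DMSO = 0, 100 uM tamoxifen = 100% inhibition. Hill-fit AC50.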

[16] = Cell Viability - HepG2 (AID 433; calls by dose curve;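 further: potency means the concentration at half of the fitted maximal effect; potency for ATP loss meaning cytotoxicity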); conditions: qHTS
In short: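 HepG2 hepatocellular carcinoma cells (1500/well) were treated with compounds for 40 h at 37 °C in complete medium; intracellular ATP was read by CellTiter-Glo luminescence. Data were normalized to DMSO and 100 uM tamoxifen, and AC50 came from Hill fits.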

[17] = Cell Viability - MRC5 (AID 434; calls by dose curve;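 further: potency means the concentration at half of the fitted maximal effect; potency reflects cytotoxicity seen as loss of intracellular ATP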); conditions: MRC5 lung fibroblast viability, qHTS
In short: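 MRC5 normal human lung fibroblasts (1500/well) were treated with compounds for 40 hr at 37 °C in complete medium, and viable cells were measured as intracellular ATP by CellTiter-Glo luminescence. AC50 came from Hill fits, normalized to DMSO and 100 uM tamoxifen.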

[18] = Cell Viability - SK-N-SH (AID 435; calls by dose curve;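 further: potency means the concentration at half of the fitted maximal effect; compound exposure lasted 40 h at 37 °C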); conditions: SK-N-SH neuroblastoma cell viability qHTS
In short: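 SK-N-SH human neuroblastoma cells (1500/well) were exposed to compounds in complete medium for 40 h at 37 °C, and intracellular ATP was then measured by CellTiter-Glo luminescence. AC50 was taken from Hill fits, normalized to DMSO and 100 uM tamoxifen.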

[19] = qHTS assay for small molecule activators of the p53 signaling pathway (AID 651743; active means well fitted activation curve with a large enough effect in the signal ratio, not every such curve was filed as active; the % refers to the signal ratio; further: series mostly up to about 92 µM); conditions: HCT-116 p53RE-bla, beta-lactamase FRET ratio, 16 h; hits give high values
In short: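 Cell-based beta-lactamase reporter (p53 response elements, HCT-116 background). After a 5-hour preincubation, cells received compound for 16 hours at 37 C; substrate development ran 2 hours at room temperature.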

[20] = qHTS assay for small molecule disruptors of the mitochondrial membrane potential - 1 hr assay (AID 651754; calls by dose curve; further: potency means the concentration at half of the fitted maximal effect; nearly all actives have a fitted effect of over 35% in size)
In short: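 HepG2 cells, attached overnight, were exposed to compound for 1 hr at 37C, then stained 30 min with a potentiometric dye. Ratio of red aggregate (590nm) to green monomer (535nm) fluorescence reports membrane potential; collapse shifts signal toward green.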

Structure (SMILES): CS(=O)(=O)c1ccc(-c2cn3ccccc3n2)cc1
- outcome [1]: inactive
- Potency [2]: 23.7 µM (active)

Structure (SMILES): Oc1ccc(Nc2nc(-c3ccc(Cl)cc3)cs2)cc1
- Potency [3]: inactive
- Potency [4]: inactive
- Potency [5]: 2 µM (active)

Structure (SMILES): N#C[C@@H]1C[C@@H]2C[C@@H]2N1C(=O)[C@@H](N)C12CC3CC(CC(O)(C3)C1)C2
- Potency [6]: inactive

Structure (SMILES): CCCCC(=O)N(Cc1ccc(-c2ccccc2-c2nn[nH]n2)cc1)C(C(=O)O)C(C)C (stereo not given)
- Potency [7]: inactive
- outcome [8]: inactive
- outcome [9]: inactive
- outcome [10]: inactive
- Potency [11]: inactive
- Potency [12]: inactive

Structure (SMILES): Nc1ccc(N)c([N+](=O)[O-])c1
- Potency [13]: > 92 µM
- Potency [14]: > 92 µM
- Potency [15]: > 92 µM
- Potency [16]: > 92 µM
- Potency [17]: > 92 µM
- Potency [18]: > 92 µM
- activation [19]: -0.975% and -0.0594%
- Potency [20]: 29.8 µM (active)
